Test results from PubChem BioAssay AID1554 (Broad Institute, 2009).
Where “and” joins values, the source holds several entries; their conditions need not be identical. Equal entries are not always repeated. The whole screen tested about 300,000 compounds, of which about 520 (0.17%) were called active. The sample holds actives, similar compounds and a random draw of the others, so the mix is not that of the screen. Unmarked numbers belong to inactive results. Rule as the data show it: active = inhibition above about 50%; inconclusive = no clear call, values can overlap the other calls; inactive = below that.

Assay: PubChem AID 1554
Settings: BJeLR (HRASV12) viability, CellTiter-Glo ATP luminescence, 48 h; stronger effect = higher value; concentration not given here

SMILES | inhibition
COc1ccc(NC(=O)CN(C)C(=O)c2ccc(NC3CC3)c([N+](=O)[O-])c2)cc1 | -1.94%
COc1ccccc1C1C2=C(COC2=O)Nc2cc3c(cc21)OCO3 (stereo unspecified) | 71.8% (active)
COc1ccc(NC(=O)C(C)N2c3cccc4cccc(c34)S2(=O)=O)c(OC)c1 (stereo unspecified) | -7.67%
CCOc1c(N2CCCCC2)c(=O)c1=O | 5.32%
Cn1cc(CNC(=O)c2ccc(OC3CCN(Cc4ccccn4)CC3)cc2)cn1 | 2.21%
O=C(/C=C/c1ccc([N+](=O)[O-])o1)NNC(=O)c1ccc(F)cc1 | 60.3% (active)
C=CCNc1nc(N)c([N+](=O)[O-])c(NC2CCCCC2)n1 | -1.25%
O=C(NC(Nc1nc2ccc([N+](=O)[O-])cc2s1)(C(F)(F)F)C(F)(F)F)c1ccccc1 | 77.1% (active)
CCOC(=O)c1cccc(NC(=O)CCn2nnc3ccccc32)c1 | 5.93%
CCOC(=O)c1c(N)sc2c1CCCC2=O | 7.59%
C/C(=N/NC(=O)CN1CCN(S(=O)(=O)c2ccc(Br)cc2)CC1)c1ccncc1 | 4.03%
COc1cc(OC)cc(C(=O)N[C@H](C(=O)Nc2nc3ccccc3[nH]2)C(C)C)c1 | 50.8% (active)
CCOC(=O)c1sc(C)c2c1NC(C)(c1cccc3ccccc13)NC2=O (stereo unspecified) | -6.51%
COC(=O)c1c(NC(=O)c2ccccc2F)sc2c1C(C(=O)OC)CC2 (stereo unspecified) | -1.69%
COc1cccc(C(=O)Nc2ccc(N3CCCC3)cc2)c1 | 52.9% (active)
CCOC(=O)C1CCCN(S(=O)(=O)c2ccc3c(c2)C(C)(C)C(=O)N3C)C1 (stereo unspecified) | -8.48%
COc1ccc(S(=O)(=O)Nc2ccc3c(c2)OCO3)cc1Cl | 4.86%
Cc1ccc(-c2nn(-c3ccccc3)cc2/C=N/NC(=O)c2ccc3c(c2)OCO3)cc1 | 11.4%
COc1ccc(Nc2ncc(F)c(N3CCOCC3)n2)cc1 | -4.96%
Cc1ccc(-c2cc(C(F)(F)F)n3ncc(C(=O)N4CCCCC4c4cccnc4)c3n2)cc1 (stereo unspecified) | -3.16%
COc1ccc2c(c1)N(C)/C(=C1/SC(=S)N(NC(C)=O)C1=O)S2 | 1.69%
COc1cc(C(CCN2CCN(c3ccccc3)CC2)c2c(OC)cc(OC)c3ccc(=O)oc23)cc(OC)c1OC (stereo unspecified) | -7.5%
COc1ccccc1C(=O)NCCn1cc(SCC(=O)NCc2ccco2)c2ccccc21 | -1.46%

SMILES | inhibition
Cc1[nH]c(C)c(S(=O)(=O)N2CCN(c3cccc(C(F)(F)F)c3)CC2)c1C(=O)N1CCCCC1 | 0.76%
COc1cc(/C=C(\C#N)c2nc3ccccc3[nH]2)ccc1O | -5.76%
NC(=O)CC[C@@H]1NC(=O)[C@H](CO)NC(=O)c2cc([N+](=O)[O-])cc(I)c2NCC[C@@H](C(N)=O)NC1=O | -1.96%
O=C(c1ccc(OC2CCN(Cc3ccccn3)CC2)cc1)N1CCCCCC1 | -3.12%
COc1cc(-c2c(-c3ccc4c(c3)OCO4)noc2C)ccc1F | -5.31%
CC(C)CC[n+]1ccn(C2=C([O-])c3ccccc3C(=O)/C2=N\S(=O)(=O)c2ccccc2)c1 | -5.54%
COc1ccc(COC(=O)NC(C(=O)O)c2ccccc2)cc1 (stereo unspecified) | -0.701%
CCc1ccc(-c2nn(-c3ccccc3)cc2CSC(=N)N)cc1 | 103% (active)
Cc1cc(C)c(NC(=O)CN2CCCCCC2)c(C)c1 | -2.78%
COc1ccc2c(c1)CCNC2Cc1ccc(OC)c(O)c1 (stereo unspecified) | -7.5%
CCCC(C(=O)NC1CCCC1)N(C(=O)Cn1nnc(-c2ccc(C)o2)n1)c1cccc(O)c1 (stereo unspecified) | -0.539%
Cc1ccc(O)c(/C=N/NC(=O)COc2ccc3c(C)cc(=O)oc3c2)c1 | -1.41%
CSCCC(NC(=O)COc1ccccc1)C(=O)OCCOc1ccc(Br)cc1 (stereo unspecified) | 5.25%
CC[C@]1(O)CC2CN(CCc3c([nH]c4ccccc34)[C@@](C(=O)OC)(c3cc4c(cc3OC)N(C=O)[C@H]3[C@@](O)(C(=O)OC)[C@H](OC(C)=O)[C@]5(CC)C=CCN6CC[C@]43[C@@H]65)C2)C1 (stereo partly specified) | 34.8%
Cc1ccc(S(=O)(=O)n2cccc2CO)cc1 | -3.34%
CC(=O)c1ccc(N2Cc3ccccc3C2)cc1 | -5.06%
O=C(N/N=C/c1ccc([N+](=O)[O-])o1)c1cn(-c2ccccc2)nc1-c1ccc(F)cc1 | -4.37%
CN(C)N1C(N)=C(C#N)C(c2ccc(Br)cc2)C2=C1CCCC2=O (stereo unspecified) | -10.4%
O=C(CN1C(=O)c2cccnc2Oc2ccc(Cl)cc21)NCCc1ccccc1 | 2.42%
O=S(=O)(Cc1noc(-c2ccc(OC(F)(F)F)cc2)n1)c1ccc(F)cc1 | -11.6%
O=[N+]([O-])c1cc(Br)c(O)c(/C=N/Nc2nc3ccccc3s2)c1 | 7.46%
Cc1ccc(-c2nn(-c3ccccc3)cc2CN(Cc2ccccc2)C(=O)CCC(=O)O)o1 | -0.0578%
CCOC(=O)c1sc(NC(=O)CSc2nc(O)c(Cc3ccccc3)c(=O)[nH]2)nc1C | 5.77%

SMILES | inhibition
Clc1ccc2c(c1)C1=C(C(c3ccncc3)O2)C(c2ccc(Br)cc2)n2ncnc2N1 (stereo unspecified) | -10%
CCOc1cc(C2C(C(=O)OC(C)C)=C(C)NC3=C2C(=O)CCC3)cc([N+](=O)[O-])c1O (stereo unspecified) | -2.99%
O=C1C2CCCN2C(=O)N1CCCCN1CCN(c2cccc(C(F)(F)F)c2)CC1 (stereo unspecified) | -4.72%
NS(=O)(=O)c1ccc(CNC(=O)c2cnccn2)cc1 | 4.27%
Cc1[nH]c2ccccc2c1-c1ccc(Cl)nn1 | 7.01%
CN1CCN(c2ccc(NC(=O)c3ccccc3)cc2)CC1 | -5.43%
COc1ccc(CN(C)C(=O)CC(c2ccccc2)c2ccccc2)cc1 | 3.85%
COc1ccc(/C=C(\C#N)c2c[nH]c3ccccc23)cc1 | 52.5% (active)
CCN1C(=O)N[C@@H](c2ccccc2)C(C(=O)OC)=C1C | 2.76%
Cc1ccc2cc(C#N)c(NCCNC(=S)NCCCN3CCOCC3)nc2c1 | 4.4%
COc1ccc(CNC(=O)CCC(=O)Nc2nnc(C(C)C)s2)cc1 | 2.41%
S=c1[nH]ccn1-c1ccc(Cl)cc1 | 1.81%
Cc1c(NC(=O)Nc2cccc([N+](=O)[O-])c2)c(=O)n(-c2ccccc2)n1C | 1.78%
Cc1cc(=O)[nH]c(SCc2ccc(Cl)cc2)n1 | 0.607%
COC(=O)c1ccc(C(=O)Nc2cc(Cl)ccc2Cl)cc1NC(=O)c1ccccc1C | 5.33%
COc1cc(OC)cc(C(=O)N[C@H](C(=O)OCC(=O)NC(C)c2ccccc2)C(C)C)c1 (stereo partly specified) | -3.17%
CCOC(=O)/C(=C\c1ccc([N+](=O)[O-])cc1)C(=O)c1cc(C(C)=O)c(Nc2ccccc2)s1 | 58.8% (active)
COC(=O)[C@H]1[C@H]2C[C@H]3c4[nH]c5ccccc5c4CCN3C[C@@H]2CC[C@@H]1O | -6.61% and 2.06%
CC[C@H]1CN2CCc3cc(OC)c(OC)cc3[C@@H]2C[C@@H]1C[C@H]1NCCc2cc(OC)c(OC)cc21 | 71.3% (active)
CC(NC(=O)Cn1cc(C(F)(F)F)cc(Cl)c1=O)c1ccccc1 (stereo unspecified) | -4.93%
CCC(=C/c1sc2ccc3ccccc3c2[n+]1C)/C=C1\Sc2ccc3ccccc3c2N1C | 60.9% (active)
COC(=O)C(C(=O)Nc1cccc(Cl)c1C)C1CCCC1 (stereo unspecified) | -7.59%
CCCCCCCCCCCCn1ccc(=N)cc1 | 87.5% (active)

SMILES | inhibition
Cc1ccc(NC(=O)/C(=C/c2ccc([N+](=O)[O-])cc2)NC(=O)c2ccccc2)cc1 | -1.53%
O=C(NNc1c2ccccc2nc2ccccc12)c1cc2ccccc2cc1O | 11.9%
CCCCOc1ccc(C(=O)NN2CCN(C)CC2)cc1 | 1.04%
CSc1nc(C)nc(C2CC2)c1C#N | -2.16%
CCCOc1ccc(C(=O)CCC(=O)OC(C)C(=O)Nc2ccc(NC(C)=O)cc2)cc1 (stereo unspecified) | 0.465%
COc1ccc(/C=C/C2=CC(C)(C)NC(=S)N2)c(OC)c1 | -7.98%
Cc1cc(Oc2ccc(Cl)cc2)nc(SCC(=O)c2ccccc2)n1 | -7.21%
CCCOc1ccccc1C1CC(=O)Nc2cc3c(cc21)OCO3 (stereo unspecified) | 21.8%
CN(C)/C=C(\C#N)C(=O)c1cccnc1Oc1ccc(F)cc1F | -6.11%
COc1cccc(NC(=O)c2ccccc2N(Cc2ccccc2)S(C)(=O)=O)c1 | 3.05%
CCCc1cc(=O)[nH]c(SCC(=O)c2cc(C)n(CCC)c2C)n1 | 0.606%
CCc1ccc(OCC2c3cc(OC)c(OC)cc3CCN2C(C)=O)cc1 (stereo unspecified) | -19.6%
COc1ccc(S(=O)(=O)N2CCOC2CNC(=O)C(=O)NCc2ccc(F)cc2)cc1 (stereo unspecified) | 6.34%
Cc1cc(F)ccc1NC(=O)C(C)n1c2ccccc2c2nc(=O)cc(C)n21 (stereo unspecified) | -6.86%
CCOc1ccc2[nH]c3nc(SCC(=O)NC4CCCC4)nnc3c2c1 | 19.9%
Cc1nnc(SCC(=O)N2c3ccccc3C(C)(c3ccc(Cl)cc3)CC2(C)C)s1 (stereo unspecified) | 13.1%
O=C(CNC(=O)c1ccccc1)Oc1ccc([N+](=O)[O-])cc1 | -1.21%
CCOC(=O)CNc1nc(Cl)nc(Nc2ccc(OC)cc2OC)n1 | -1.85%
CCOC(=O)c1c(C)[nH]c(C)c1S(=O)(=O)N(C)CC(=O)Nc1ccccc1C | 1.31%
Cc1cc(C)n(-c2ccc(C(=O)O)cc2[N+](=O)[O-])n1 | 3.87%
CCC(C)Sc1nc2c(cnn2-c2ccc(F)cc2)c(=O)[nH]1 (stereo unspecified) | -2.29%
COc1ccc(C2=NS(=O)(=O)N(C)C(C(=O)N3CCCCC3)=C2)cc1 | -1.58%
